# Compound activity deposited in PubChem by The Scripps Research Institute Molecular Screening Center.
# TEAD-YAP inh: TEAD-YAP interaction inhibition, primary screen, TEAD-YAP interaction inhibitor project, luminescence, HEK-TIYL cells. TEAD-Gal4/YAP UAS-luciferase luminescence. inhibition, % at 9.12 µM. 640,000 tested, 1.4% active; in the data active = inhibition above about 32%;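 note: 0% = median of test compound wells and 100% = reference inhibitor wells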
# MITF primary: MITF inhibitors, primary screen, biochemical, AlphaScreen, human. AID 1259374, 2018. 650,000 tested, 0.91% active. AlphaScreen MITF homodimerization, bead proximity signal. Microphthalmia-associated transcription factor (Homo sapiens), O75030. inhibition, % at 2.6 µM; in the data active = inhibition above about 50%;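 note: 0% = vehicle wells with protein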
# GPR151 activ: activators of human GPR151, primary screen, cell-based, PathHunter beta-arrestin, luminescence. activation, % at 11.2 µM. PathHunter beta-arrestin GPR151 cells. G-protein coupled receptor 151 (Homo sapiens), Q8TDV0. 650,000 tested, 1% active; in the data active = activation above about 4.9%;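 note: 0% = median of compound wells and 100% = cells with positive control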
# FBW7 act: FBW7 E3 ligase activators, primary screen, biochemical, AlphaScreen, human; F-box/WD repeat-containing protein 7 (Homo sapiens), Q969H0; AID 1259310, 2017; normalized activity (activation), % at 26.1 µM; AlphaScreen FBW7–phospho-cyclin E peptide binding, activator screen; 650,000 tested, 0.13% active; in the data active = normalized activity above about 1.9%;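 note: purified mutant Fbw7 with reduced substrate affinity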
# Target sequence (Q969H0 whole entry, looked up): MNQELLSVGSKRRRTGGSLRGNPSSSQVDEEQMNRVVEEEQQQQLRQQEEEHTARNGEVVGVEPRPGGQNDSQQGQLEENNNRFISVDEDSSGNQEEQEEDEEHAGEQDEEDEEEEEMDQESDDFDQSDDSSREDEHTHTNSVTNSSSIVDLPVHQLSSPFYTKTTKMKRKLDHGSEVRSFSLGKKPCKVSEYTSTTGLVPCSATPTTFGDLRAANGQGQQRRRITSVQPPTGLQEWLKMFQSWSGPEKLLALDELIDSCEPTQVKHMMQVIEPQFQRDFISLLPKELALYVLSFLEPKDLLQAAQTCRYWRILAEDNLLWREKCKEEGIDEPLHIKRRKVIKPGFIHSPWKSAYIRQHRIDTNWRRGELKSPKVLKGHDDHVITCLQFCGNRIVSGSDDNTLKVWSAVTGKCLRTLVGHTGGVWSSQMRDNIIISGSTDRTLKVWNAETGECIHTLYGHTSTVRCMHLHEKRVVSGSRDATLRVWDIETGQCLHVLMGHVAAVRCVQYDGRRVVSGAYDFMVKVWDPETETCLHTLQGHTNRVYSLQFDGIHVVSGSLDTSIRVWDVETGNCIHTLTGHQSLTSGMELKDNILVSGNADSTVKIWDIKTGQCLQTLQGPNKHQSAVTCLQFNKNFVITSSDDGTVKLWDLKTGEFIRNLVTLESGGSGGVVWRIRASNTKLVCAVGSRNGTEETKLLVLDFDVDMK
# Starred values were filed as active, the others as inactive. This is a sample that favours compounds with a hit; in the whole collection about 3.5% have one here.
SMILES,TEAD-YAP inh,MITF primary,GPR151 activ,FBW7 act
C=CCNC(=O)COc1ccc(S(=O)(=O)NC(C)c2ccccc2)cc1Cl (stereo not drawn),0,0,2,0
FC(F)(F)c1cccc(CNc2nc(Nc3nccc4ccccc34)nc3c2ncn3-c2ccsc2)c1,32*,-3,1,0
Cc1ccc(C2=NS(=O)(=O)N(C)C(C(=O)N3C(C)CC(C)CC3C)=C2)cc1 (stereo not drawn),1,-1,1,0
COc1ccc(/C=C2\SC(=Nc3cccc(O)c3)NC2=O)cc1OC,43*,3,1,0
COc1ccc(CC(=O)Nc2cc(Nc3ccccc3-c3ncn[nH]3)ccn2)cc1,13,7,-1,1
O=C(N/N=C/c1ccc(O)cc1O)c1ccc(-c2ccccc2)cc1,45*,6,0,0
Cc1cc(NCCc2ccc(O)cc2)nc(Nc2ccc(N3CCOCC3)cc2)n1,62*,26,2,0
O=C(Nc1ccc(OC(F)(F)F)cc1)c1ccc(=O)[nH]c1,33*,-4,0,0
COc1cc(NC(=O)c2cccc(-n3cc(Nc4nc5ccccc5[nH]4)cn3)c2)cc(OC)c1OC,34*,8,1,0
CC1=C(C(=O)Nc2ccccc2C)C(c2ccccc2)C(C#N)=C(SCC(=O)Nc2ccccc2C)N1 (stereo not drawn),2,23,1,0
CCOc1ccc(C2Oc3c(cccc3OC)C=C2[N+](=O)[O-])cc1OCC (stereo not drawn),21,11,-1,0
COc1ccc(-c2nc(SCC(=O)O)c3c(=O)n(C)c(=O)n(C)c3n2)cc1,-6,-15,-1,0
CCCNc1ccc2ncc(-c3ccc(O)cc3)n2n1,77*,-27,-1,0
CCOc1cc(/C=C2/C(=N)N3N=C(CC)SC3=NC2=O)cc(Cl)c1OCCOc1ccc(C)c(C)c1,0,-29,1,0
COc1cc(/C=N/NC(=O)c2cncc(Br)c2)cc(Br)c1O,-4,7,-1,0
Cn1nc(-c2cccnc2)nc2c(=O)n(C)c(=O)nc1-2,97*,9,-6,0
CC(=O)N1CC(C)Oc2cc(S(=O)(=O)Nc3ccccc3Cl)ccc21 (stereo not drawn),4,0,1,0
Cc1ccccc1NC(=S)Nc1cccnc1,1,9,-1,0
NS(=O)(=O)c1ccc(N=Nc2ccc(O)c3ncccc23)cc1,24,80*,-1,-1
CCCOC(=O)c1ccc(NC(=O)CSc2ccccc2)cc1,-11,3,0,0
O=C(Cc1ccccc1)NC(c1ccccc1Cl)c1ccc2cccnc2c1O (stereo not drawn),84*,16,1,-2
CC(C)C(=O)NCC(c1ccco1)N1CCOCC1 (stereo not drawn),0,16,1,0
CC(C)CC(=O)Nc1ccc(-c2nc3cccnc3s2)cc1,54*,16,-3,0
C[C@H]1C(=O)N2CCN(CCc3ccccc3)C[C@@H]2C(=O)N1C,1,1,1,0
CCN(CC)CC(=O)Nc1c2c(nc3ccccc13)CCCC2,-1,44,0,0
SMILES,TEAD-YAP inh,MITF primary,GPR151 activ,FBW7 act
Cn1c(=O)c2c(nc3n(C4CCCCC4)c(-c4ccccc4)cn23)n(C)c1=O,-18,9,0,0
Cc1cccc(Nc2nnc(SCC(=O)c3cc(C)n(CC4CCCO4)c3C)s2)c1 (stereo not drawn),0,9,0,0
O=[N+]([O-])c1ccc(Oc2ccccc2O)c2c1no[n+]2[O-],-13,66*,-3,-2
O=C(CC12CC3CC(CC(Br)(C3)C1)C2)Nc1cccnc1,-4,11,0,0
COCCOC(=O)C1=C(C)NC2=C(C(=O)CC(c3cccs3)C2)C1c1ccsc1 (stereo not drawn),-7,-3,1,1
Cc1nc(CNC(=O)CC2C(=O)NCCN2Cc2ccc(F)cc2Cl)sc1C (stereo not drawn),5,2,-1,0
Nc1cc(C(=O)O)cc([N+](=O)[O-])c1,-2,-1,-2,0
O=C(N/N=C/c1ccc(O)c(O)c1O)c1sc2ccccc2c1Cl,-1,61*,-1,-1
Cc1ccc2c(Cl)c(C(=O)Nc3ncccn3)sc2c1,51*,3,-4,1
Cc1oc(-c2ccc(Cl)cc2)nc1CSCC(=O)N1CCC2(CC1)OCCO2,38*,-9,0,0
COc1ccc(NS(=O)(=O)c2ccc(Cc3ccc(S(=O)(=O)Nc4ccc(OC)cc4OC)cc3)cc2)c(OC)c1,37*,20,0,1
CCCNc1ccnc2c(-c3ccc(N)cc3)cnn12,76*,4,-1,1
CCOC(=O)c1[nH]c2c(c1C)C(=O)CC(c1ccco1)C2 (stereo not drawn),58*,21,2,0
NC(=O)c1ccccc1NC(=O)c1ccc(Cn2nnc3ccccc32)cc1,56*,4,0,0
COc1ccc(C(Nc2ccccn2)c2ccc3cccnc3c2O)cc1OC (stereo not drawn),70*,37,1,-1
NC1=NC(=O)/C(=C/c2cn[nH]c2-c2ccccc2)S1,-1,0,0,0
COc1cc(C)c(/C=C2/NC(=O)NC2=O)cc1C(C)C,44*,-4,2,0
Fc1ccc2nc(-c3nc4ccc(-c5ccncc5)cc4[nH]3)[nH]c2c1,-22,11,3,2.6*
CC(NC(=O)c1cnc2ccccn12)c1ccc(F)cc1 (stereo not drawn),11,24,0,2.8*
Oc1c(C(c2ccccc2Cl)N2CCOCC2)ccc2cccnc12 (stereo not drawn),84*,62*,-1,0
COc1ccc(C2C=C(c3ccc(C)cc3)Nc3ncnn32)c(OC)c1OC (stereo not drawn),47*,15,0,0
COc1cc(O)c(C)c(O)c1,-4,14,-2,0
COc1ccccc1NC(=S)N(CCCN1CCOCC1)C1CCN(C(C)=O)CC1,12,4,1,0
CCOCCCNC(=O)c1cnn2c(C)c(Cc3ccc(Cl)cc3)c(C)nc12,13,-9,1,0
COc1cc(Nc2cc(N3CCc4ccccc4C3)nc(N)n2)cc(OC)c1OC,37*,5,3,0
SMILES,TEAD-YAP inh,MITF primary,GPR151 activ,FBW7 act
O=[N+]([O-])c1cc(Cl)c(O)c2ncccc12,10,37,-1,0
O=C(NC1CCCCCCCCCCC1)c1ccc([N+](=O)[O-])cc1Cl,-13,-13,1,0
O=C(NCc1cccc(Cl)c1)C1CCN(Cc2cccnc2)CC1,5,5,0,0
COc1ccc(S(=O)(=O)N2CCCCC2C(=O)O)cc1OC (stereo not drawn),11,9,3,0
CCOC(=O)C1=CN(c2ccc(C)cc2)C=C(C(=O)OCC)C1c1ccc(F)cc1,0,-8,2,0
O=C(Nc1ccc(Br)cn1)c1cc(Br)ccc1Cl,43*,18,-1,1
